DT40 TDP1 no CPT: qHTS for Inhibitors of human tyrosyl-DNA phosphodiesterase 1 (TDP1): qHTS in cells in absence of CPT. hit rate 15% among 420,000. Potency, µM (highest dose often 46.2 µM), for inactives: top-dose activity change, negative = growth inhibition, actives largely listed as inhibitors. DT40 Tdp1-/- hTDP1 cells, no CPT, ATP luminescence, 48 h; further: on the % scale 0 is the no-effect control and ±100 the full control effect; nearly all actives have a fitted effect of over 55% in size
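Growth kinetics read by CellTiter-Glo luminescence after ≥48 hr at 37 °C. Cells: DT40 Tdp1-/- stably carrying human TDP1, 400 per well, compound exposure in the absence of CPT (DMSO vehicle).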
ATXN viability: viability counter-screen for ATXN expression inhibitors | S2 cells (HEK-293 line with an ATXN2-luciferase reporter) viability, CellTiter-Fluor protease fluorescence, 24 h | hit rate 0.49% among 400,000 | Potency, µM (highest dose often 56.7 µM), actives largely listed as cytotoxic; further: nearly all actives have a fitted effect of over 40% in size
HepG2 tox: counter-screen for TGF-b inhibitors: cytotoxicity in HepG2 cells; hit rate 0.76% among 410,000; Potency, µM (series often up to 46.1 µM), for the others: top-dose activity change, negative = cytotoxicity, usual class: cytotoxic; HepG2 CAGA-GFP viability, ATP luminescence, 18 h
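HepG2 CAGA-GFP cells (1000/well, DMEM with 1% FBS) received compound, then TGF-beta at 500 pg/mL final, and were incubated 18 hours at 37 degrees C. Viability was read by CellTiter-Glo luminescence. Media-only wells were set as complete cell-killing and DMSO as no toxicity.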
TGFb inhibitor: TGF-b pathway inhibition; HepG2 CAGA-GFP TGF-b/SMAD3 reporter, GFP fluorescence, 18 h; TGF-beta stimulated, 500 pg/mL final; Potency, µM (doses to about 46.1 µM), for inactives: top-dose activity, negative = inhibition, usual class: inhibitors; hit rate 1.2% among 410,000; further: on the % scale 0 is the no-effect control and ±100 the full control effect; nearly all actives have a fitted effect of over 65% in size
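First, reporter cells (HEPG2 CAGA-GFP) rested 2 h at 37 degrees C. Next, compounds were pinned in and TGF-beta added to 500 pg/mL final. After 18 h, GFP was imaged per cell and summed per well.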
TDP1 cell CPT: DT40-hTDP1 cell growth loss with CPT; chicken DT40 Tdp1-/-;hTDP1 cells + 20 nM CPT, ATP luminescence, 48 h; Potency, µM (doses to about 46.2 µM), without a hit: top-dose activity change, negative = growth inhibition, most hits filed as inhibitors; hit rate 12% among 420,000; AID 686979; further: on the % scale 0 is the no-effect control and ±100 the full control effect; nearly all actives have a fitted effect of over 55% in size
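Cell growth measured by CellTiter-Glo luminescence after a minimum 48 h, 37 C compound exposure with 20 nM CPT in Tdp1-knockout DT40 cells stably expressing hTDP1, seeded 400/well; qHTS titration format.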
ATXN2 expr inh: inhibitors of ATXN2 expression; HEK-293 ATXN2-luciferase reporter, luminescence, 24 h; Potency, µM (series often up to 57 µM), for the others: at the highest dose activity change, negative = inhibition, hits mostly inhibitors; hit rate 0.72% among 360,000; AID 1745845; further: on the % scale 0 is the no-effect control and ±100 the full control effect; nearly all actives have a fitted effect of over 55% in size
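ATXN2-luciferase reporter cells (luciferase flanked by upstream and downstream ATXN2 gene portions) were treated 24 h at 37 °C with compounds at up to 57 uM. SteadyGlo luminescence gave expression; GF-AFC fluorescence gave viability.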
* marks the source's active call; other numbers are inactive results; i = inactive; ? = inconclusive; nt = not tested or not shown; ! = a repeat was not active; [ ] = remark or other dose. Rows were chosen to be rich in hits. Some 17% of all compounds tested hit in one or more screens of this group. The call rests on the fitted dose curve; in most records, active means well fitted curve in the direction sought with a large enough effect; inconclusive means small, poorly fitted or top-dose-only effect, or another doubt; inactive means no such curve, though single readings can be large; an effect the other way counts as inactive or inconclusive. Potency means the concentration at half of the fitted maximal effect.

SMILES	DT40 TDP1 no CPT	ATXN viability	HepG2 tox	TGFb inhibitor	TDP1 cell CPT	ATXN2 expr inh
Nc1ncnc2c1ncn2[C@@H]1O[C@@H]2COP(O)(=S)O[C@H]2[C@H]1O (some centres not stated)	-5.0%	nt	8.6%	-2.3%	6.3%	nt
COc1cc2[nH]c(=O)n(-c3ccc(C)cc3)c(=O)c2cc1OC	-1.5%	i	-4.7%	3.5%	-14.2%	16.0%
COC(=O)c1c(OCc2cccnc2)cc(=O)n2c1CCN(Cc1cc3c(cc1Cl)OCO3)CC2	18.4µM*	?	nt	nt	?	nt
COC(=O)C1=C(C(=O)OC)SC2(S1)C(C(=O)OC)=C(C(=O)OC)Sc1c2ssc1=O	0.184µM*	14.1µM*	-106.9%	?	0.092µM*	17.8µM*
CC(Oc1ccc(Cl)cc1Cl)C(=O)Nc1ccc(S(=O)(=O)Nc2cnc3ccccc3n2)cc1 (configuration not stated)	25.9µM*	i	7.0%	?	?	4.6%
O=C(Cc1ccccc1)OC(COCc1ccccc1)CN1CCOCC1 (configuration not stated)	-18.0%	i	4.9%	33.4%	-4.7%	-12.1%
Cc1cccc(Cc2cnc(NC(=O)c3ccc4c(c3)CC(c3ccccc3)OC4=O)s2)c1 (configuration not stated)	20.6µM*	i	-2.0%	-16.8%	25.9µM*	2.6%
CCCCC[C@H]1CCCCC[C@H](O)C[C@H](O)[C@@H](O)/C=C/C(=O)O1	20.6µM*	i	nt	nt	23.1µM*	-10.4%
CC(=O)OC1CC(OC2C(O)CC(OC3C(O)CC(OC4CCC5(C)C(CCC6C5CC(O)C5(C)C(C7=CC(=O)OC7)CCC65O)C4)OC3C)OC2C)OC(C)C1OC1OC(CO)C(O)C(O)C1O (configuration not stated)	0.651µM*	?	-47.4%	1.41µM*	1.3µM*	0.316µM*
C#CCOC(C(=O)OCCN(C)C)(c1ccccc1)c1ccccc1	11.9µM*	i	nt	nt	21.1µM*	19.2%
C[C@H]1C(=O)O[C@@H]2CCN3CC=C(COC(=O)[C@](C)(O)[C@]1(C)O)[C@H]23	?	i	6.1%	0.5%	11.6µM*!	11.2%
O=C(NCCCN1CC1)Nc1cccc2ccccc12	7.31µM*	i	-7.2%	?	1.64µM*	-27.4%
Cc1ccc(-c2cc(C(F)F)n3ncc(C(=O)N4CCc5ccccc5C4)c3n2)cc1	25.9µM*	i	-13.5%	11.2µM*	?	nt
CCOC(=O)Nc1ccc(NCc2ccc(F)cc2)cc1N	nt	nt	nt	nt	nt	-7.0%
COc1ccc(OC)c([C@H](O)[C@H](C)N)c1	nt	i	nt	nt	nt	nt
C=C(C)c1cc2cc(C(C)=O)c(O)cc2o1	-3.5%[9.04 µM]	nt	nt	nt	9.1%[9.04 µM]	nt
C[C@@H]1CN([C@H](C)CO)C(=O)CCCn2cc(nn2)CO[C@H]1CN(C)C(=O)Oc1cccc2ccccc12	-26.7%	i	10µM*	?	11.4%	-1.9%
CC1=C2CCC3C4CCC(=O)[C@@]4(C)CCC3[C@]2(C)CCC1=O (some centres not stated)	-20.1%	nt	nt	nt	-14.7%	nt
COC(=O)C1=C(c2ccc(Cl)c(C(F)(F)F)c2)C[C@@H]2CC[C@H]1N2C(=O)NCc1ccco1	20.6µM*	?	-5.0%	?	?	-28.5%
COc1ccc(-c2cc(C(F)(F)F)n3nc(C(=O)N4CCC5(CC4)OCCO5)cc3n2)cc1OC	20.6µM*	i	-23.4%	-7.4%	-23.4%	-15.8%
